S1P4 agonist: activates the human S1P4 receptor; O95977; S1P4-expressing cell line, agonist reporter assay; activation, % at 4.98 µM; 220,000 tested, 0.35% active; AID 1509; in the data active = activation above about 11%
Target sequence (O95977 whole entry, looked up): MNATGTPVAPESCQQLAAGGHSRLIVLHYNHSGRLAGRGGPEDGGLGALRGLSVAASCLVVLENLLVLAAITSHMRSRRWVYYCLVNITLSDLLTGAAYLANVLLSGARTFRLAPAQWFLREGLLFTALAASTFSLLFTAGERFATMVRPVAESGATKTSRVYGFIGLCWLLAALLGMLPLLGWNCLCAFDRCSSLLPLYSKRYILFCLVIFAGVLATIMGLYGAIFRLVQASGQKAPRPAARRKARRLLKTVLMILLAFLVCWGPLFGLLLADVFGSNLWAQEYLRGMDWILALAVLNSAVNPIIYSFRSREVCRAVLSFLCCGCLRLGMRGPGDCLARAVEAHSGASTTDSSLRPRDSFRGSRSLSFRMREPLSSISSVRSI
Pf gametocyte: kills late stage P. falciparum gametocytes | inhibition, % at 10.9 µM | P. falciparum stage V gametocytes, ATP luminescence, 24 h | 150,000 tested, 0.065% active;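 active = inhibition above the mean plus 3 SD of compounds within the control limits, set per campaign, cut at about 38% in these data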
Hsp70 act: switches on Hsp70 transcription; HeLa Hsp70 promoter luciferase reporter, luminescence; scaled: vehicle 0, proteasome-inhibitor control 100%; activation, % at 10 µM; 200,000 tested, 0.04% active; AID 1203;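 active = activation above the mean across all tested compounds plus 3 SD, cutoff set per campaign, cut at about 5.5% in these data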
S1P4 antagonist: antagonists of human S1P4 receptor; S1P4-expressing cells, antagonist mode, reporter read-out; AID 1510; inhibition, % at 4.98 µM; O95977; 220,000 tested, 0.26% active; in the data active = inhibition above about 29%
S1P3 antag: antagonists of human S1P3 receptor; 170,000 tested, 0.27% active; Q99500; CHO S1P3 NFAT-BLA reporter, FRET fluorescence, antagonist mode; inhibition, % at 4.98 µM;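 active = inhibition above the plate cutoff, the mean inhibition of test wells on that plate plus 3 SD, cut at about 28% in these data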;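 note: cells challenged with S1P at its EC80 of 0.8 µM; blue over green emission ratio from cleaved BLA substrate after 4 h stimulation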
S1P4 ag conf: confirmation of human S1P4 receptor agonists; shares compounds with S1P4 agonist; S1P4 agonist cell-based reporter assay; activation, % at 4.98 µM; 740 tested, 7% active; AID 1523; in the data active = activation above about 12%
S1P1 agonist: counter-screen for S1P4 agonists: agonists of human S1P1 | shares compounds with S1P4 agonist | S1P1 agonist cell-based assay, activation | activation, % at 4.98 µM | 740 tested, 4% active | AID 1563; in the data active = activation above about 21%
S1P4 antag conf: confirmation of human S1P4 receptor antagonists; shares compounds with S1P4 antagonist; S1P4-expressing cell line, antagonist mode, reporter read-out; inhibition, % at 4.98 µM; 520 tested, 71% active; in the data active = inhibition above about 30%
S1P1 antagonist: counter-screen for S1P4 antagonists: antagonists of human S1P1. 520 tested, 37% active. inhibition, % at 4.98 µM. shares compounds with S1P4 antagonist. cell-based S1P1 antagonist counterscreen, inhibition. AID 1564; in the data active = inhibition above about 40%;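 note: receptor stimulated with S1P near its EC80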
A number is an active result; – = inactive; · = no result shown. Only some compounds are listed: those with a hit (about 0.83% of all), similar ones and a draw of the others.

SMILES	S1P4 agonist	Pf gametocyte	Hsp70 act	S1P4 antagonist	S1P3 antag	S1P4 antag conf	S1P1 antagonist	others
CC1CC(C)(C)Nc2ccc(N=O)cc21 (configuration not stated)	–	–	–	36.8	–	50.4	–
Cc1cccc2cc3c(nc12)SC(=NCC1CCCO1)N(Cc1ccco1)C3 (configuration not stated)	–	·	–	56	–	–	47
O=C(Nc1ccccc1)Nc1cc(OCC(F)(F)F)cc(OCC(F)(F)F)c1	–	·	–	101	–	112	–
O=c1[nH][nH]c2cc(=O)n(-c3cccc(C(F)(F)F)c3)nc12	–	–	–	–	–	·	·
C=CCS(=O)(=O)N1CCC(CCOc2ccccc2)(C(=O)OCC)CC1	–	–	–	–	–	·	·
O=C(c1ccc(C(F)(F)F)cc1)C1CCCN(C(=O)CN2C(=O)CSC2=O)C1 (configuration not stated)	–	–	–	–	–	·	·
Cc1ccc(-n2ncc(Br)c(Br)c2=O)cc1	–	·	–	103	–	117	–
OC(c1cc(-c2ccc(Cl)cc2)nc2ccccc12)C1CCCCN1 (configuration not stated)	–	·	·	53.1	–	95.0	83.5
O=c1[nH]ncc(N2CCN(Cc3ccccc3)CC2)c1Cl	–	–	–	–	–	·	·
CCCCOc1ccc(C(=O)N/C(=C/C=C/c2ccccc2)C(=O)NCCO)cc1	–	–	–	–	–	·	·
CS(=O)(=O)N(Cc1ccccc1Cl)c1ccc(C(=O)NCc2ccccn2)cc1	–	–	–	–	–	·	·
CCOC(=O)c1c(NC(C)=O)sc2c(O)cccc12	–	–	–	–	–	·	·
CCCN(CCC)S(=O)(=O)c1ccc(N2CCCC2=O)c([N+](=O)[O-])c1	–	–	–	–	–	·	·
COC(=O)COc1ccc(S(=O)(=O)N2CCN(c3ccccc3F)CC2)cc1	–	–	–	29	–	–	–
O=C(Nc1nc2ccccc2c(=O)s1)c1ccco1	–	–	·	30	–	–	–
O=C(CN1C(=O)CSc2ccc(S(=O)(=O)N3CCOCC3)cc21)NCCCN1CCOCC1	17	–	–	–	–	·	·	S1P4 ag conf=–;S1P1 agonist=–
COc1ccc2cc(C(N)=O)c(=Nc3ccc(C)cc3)oc2c1	–	–	–	–	–	·	·
COCCN=C1Sc2nc3c(C)cccc3cc2CN1Cc1ccco1	–	–	–	51	·	–	–
Cc1cccc(CS(=O)(=O)c2nnc([C@H](Cc3ccccc3)NC(=O)OC(C)(C)C)o2)c1	–	·	–	88.3	·	93.0	–
O=S(=O)(c1cccc(C(F)(F)F)c1)c1ccc(O)cn1	·	–	·	·	·	·	·
N#Cc1cn(CCOc2ccccc2F)c2ccccc12	–	–	–	37	–	–	–
Cn1cnc([N+](=O)[O-])c1S(=O)(=O)c1cccc(Cl)c1	–	–	–	48	–	47	63
O=C(N/N=C/C(Br)=C/c1ccccc1)c1n[nH]c2c1CCC2	–	·	–	31.5	·	45.8	81.7
NS(=O)(=O)c1cccc(NC(=O)CSc2nnc(C3CC3)n2Cc2ccccc2)c1	–	–	·	–	–	·	·
COC(=O)c1cc(=O)n(-c2ccc(C(F)(F)F)cc2)[nH]1	–	–	·	–	–	·	·
O=C(/C=C/c1cc(Br)ccc1O)c1ccco1	–	–	·	54.8	–	103.0	55.5
CCC(C)(C)NC(=O)c1ccc2c(c1)N(CC(=O)OC)C(=O)C(C)(C)O2	–	–	–	–	–	·	·
O=C(Nc1ccccc1)c1nnsc1S(=O)c1ccc(Cl)cc1 (configuration not stated)	–	–	–	49	·	111	–
COc1ccccc1N1CCN(C(=O)c2coc(=O)c(Br)c2)CC1	–	–	·	–	–	·	·
O=S1(=O)Nc2c(ccc3cccnc23)-c2ccccc21	–	·	–	49.6	–	95.0	88.8
